Assay outcomes (PubChem BioAssay)
The full list was thinned out, with hits kept by preference.
TbREL1 primary = TbREL1 RNA ligase inhibitors, primary screen, biochemical, FRET fluorescence. TbREL1 RNA ligation. inhibition, % at 9.66 µM. hit rate 0.49% among 89,000. AID 1117264, 2014;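 active means inhibition above the mean inhibition across all screened compounds plus 3 SD, cut at about 11% in these data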
Target sequence (P86926 whole entry, looked up): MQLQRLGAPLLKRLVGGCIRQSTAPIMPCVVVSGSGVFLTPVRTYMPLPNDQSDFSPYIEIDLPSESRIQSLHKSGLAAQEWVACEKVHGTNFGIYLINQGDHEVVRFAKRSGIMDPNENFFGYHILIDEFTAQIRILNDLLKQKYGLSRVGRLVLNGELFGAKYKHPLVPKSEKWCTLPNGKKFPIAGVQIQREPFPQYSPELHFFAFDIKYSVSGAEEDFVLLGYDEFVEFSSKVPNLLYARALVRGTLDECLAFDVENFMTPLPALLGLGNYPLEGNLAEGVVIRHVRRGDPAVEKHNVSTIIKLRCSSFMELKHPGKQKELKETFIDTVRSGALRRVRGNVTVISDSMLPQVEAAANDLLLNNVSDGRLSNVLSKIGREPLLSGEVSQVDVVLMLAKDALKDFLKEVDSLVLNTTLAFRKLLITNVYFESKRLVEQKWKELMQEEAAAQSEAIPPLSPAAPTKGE
TbREL1 confirm = TbREL1 RNA ligase inhibitors, confirmation, biochemical, FRET fluorescence, triplicate; hit rate 37% among 390; inhibition, % at 9.66 µM; TbREL1 RNA ligation; shares compounds with TbREL1 primary;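 active means mean inhibition across replicates above a set limit taken from the earlier primary screen, cut at about 11% in these data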
Hits are given with their value; . = inactive.

SMILES	TbREL1 primary	others
O=S(=O)(c1ccc(F)cc1)N1CCC(N2CCCCCC2)CC1	.
CCN(Cc1ccccc1)C(=O)CCCN1C(=O)COc2ccc(C)cc21	.
O=C(/C=C\c1ccccc1[N+](=O)[O-])Nc1ccccc1	12	TbREL1 confirm=.
O=C1C(C=NCc2cccnc2)=C(O)c2ccccc21	.
O=C(c1ccc(-c2ccccc2Cl)o1)N1CCCCCCC1	13	TbREL1 confirm=.
CN(C)/C=C1/C(=O)N(c2ccc([N+](=O)[O-])cc2)N=C1c1ccccc1	.
O=C1CCC[C@H]2C[C@H](NCc3cccc(Cl)c3)CC[C@]23CCCN13	.
COC(CNC(=O)[C@H](Cc1c[nH]c2ccccc12)NC1(C(=O)NCc2ccccc2)CCCCC1)OC	.
O=C(O)c1ccnc(C(=O)O)c1	12.6	TbREL1 confirm=15.6
O=Cc1cscc1[B-](F)(F)F	.
c1ccc(-c2csc(=Nc3cccnc3)n2CC2CCCO2)cc1 (stereo unspecified)	.
Oc1ccc(-c2cn3c(n2)SCC3)cc1	.
CCCCNC(=O)O[C@H]1CC[C@@]23CCCN2C(=O)CCC[C@H]3C1	13	TbREL1 confirm=.
O=C(C[n+]1cc(-c2ccccc2)n2c1CCC2)c1cccs1	.
COc1ccccc1-c1c(C)nn2c(N3CCC(C)CC3)cc(C)nc12	.
COc1ccc(C(=O)NCCS(=O)(=O)NCCc2ccccc2)cc1	.
CC1=NN(c2ccccc2)C(=O)/C1=C/N(C)C	12	TbREL1 confirm=.
O=C1CC(N2CCN(S(=O)(=O)c3ccccc3F)CC2)C(=O)N1c1ccccc1F (stereo unspecified)	11.2	TbREL1 confirm=.
CCCN(CC1CC1)c1c2c(nc3ncnn13)CCCC2	.
CCOC(=O)N1CCN(C(=O)CSc2cc(C)nc3c(-c4ccccc4OC)c(C)nn23)CC1	13	TbREL1 confirm=.
Cc1cccc(NC(=O)c2cccc3c2-c2ccccc2C3=O)c1C	.
COc1cccc(N(C)C(=O)[C@@H](C)[C@@H](O)c2ccc(C(C)=O)cc2)c1	.
CC1(C)CC(=O)N(CC(=O)N2CCN(c3ccc(F)cc3)CC2)c2ccccc2S1(=O)=O	.
O=C(Nc1nnc(-c2ccc(Cl)cc2)o1)NC1CCCCC1	.
COc1ccc(C(C(=O)N(C)C2CCCC2)N(Cc2ccc(F)cc2)C(=O)c2ccc3ccccc3c2)cc1OC (stereo unspecified)	.
SMILES	TbREL1 primary	others
O=C(c1ccccc1)c1nnc(-c2ccccc2F)o1	.
COc1cccc(S(=O)(=O)N(C)C[C@@H]2OCc3cn(nn3)CCCC(=O)N([C@@H](C)CO)C[C@H]2C)c1	.
Fc1ccccc1OCCCN1CCOCC1	.
CCCC1CCC2(CC1)CCC2OC(=S)Nc1ccccc1OC (stereo unspecified)	.
Cn1c(N)c(C(=O)CSc2nnc(-c3c[nH]c4ccccc34)n2C2CC2)c(=O)[nH]c1=O	15	TbREL1 confirm=.
COC(=O)[C@@]12CCCCC=C1N(CCc1ccc(Cl)cc1)C(=O)[C@H]2CC(=O)NCc1ccc(C)o1	.
O=C(Nc1ccc(Br)cc1)OC1CC2CC1[C@H]1CCCCN1C2 (stereo partly specified)	.
NC(Cc1ccc(C(F)(F)F)cc1)c1csc(NC(=O)Nc2ccccc2Cl)n1 (stereo unspecified)	.
COC(=O)c1ccc(NC(=O)COc2ccc(N(C)S(=O)(=O)c3ccc(C)cc3)cc2)cc1	.
CCN1CCCCC(NC(=O)c2ccc(Cl)cc2Cl)C1=O (stereo unspecified)	.
COc1ccc(C(=O)C[n+]2ccc3c(c2)nc(Cc2ccccc2)n3C)cc1	.
O=C(NCc1ccc(F)c(F)c1)C1CCCN(c2nc3ccccc3o2)C1 (stereo unspecified)	.
CC(C)C(N)c1csc(NC(=O)Nc2ccccc2C(C)(C)C)n1 (stereo unspecified)	13	TbREL1 confirm=.
Nc1ccc2nc(-c3ccccn3)[nH]c2c1	.
O=S1(=O)c2ccc(N3CCC[C@H]3CO)cc2O[C@@H]2CCN1C2	.
COc1ccc(NC(=O)CSc2ncnc3scc(-c4ccc(C)cc4)c23)cc1OC	.
CS(=O)(=O)Nc1ccc(-c2cnc3cccnn23)cc1	.
Cc1cc(NS(=O)(=O)c2ccc(NC(=S)NC(=O)c3ccccc3)cc2)no1	.
COc1cc(/C=N/O)ccc1OCc1ccc(C(=O)O)cc1	.
CCN=C1NC(c2ccccc2C(F)(F)F)C(C(=O)OC)=C(C)N1C (stereo unspecified)	.
Cc1ccc(NC(=O)CCS(=O)(=O)c2ccccc2)c(C)c1	.
CCc1ccc(Cn2c(=O)n(Cc3ccc(C(=O)NCCCOC)cc3)c(=O)c3ccccc32)cc1	.
Cc1cc(-c2n[nH]c(=S)n2N=Cc2cccc(OCc3ccccc3)c2)n[nH]1	.
O=C(Nc1ccc(C(=O)NN2C(=O)c3ccccc3C2=O)cc1)c1ccccc1	.
CCCC(NCC(O)COc1ccc(-c2ccccc2)cc1)c1ccccc1 (stereo unspecified)	.
SMILES	TbREL1 primary	others
CCC[C@H]1[C@@H](NCc2ccccc2)CC[C@@]23CCCN2C(=O)CCC[C@@H]13	.
COC(=O)C1=C(C)N(Cc2cccc(C(F)(F)F)c2)C(=NCC2CC2)NC1c1ccccc1C(F)(F)F (stereo unspecified)	15	TbREL1 confirm=15
COc1ccc2c3c([nH]c2c1)[C@]1(CCNC=O)Nc2ccccc2C1=NCC3	11	TbREL1 confirm=.
CC(C)C1C(=O)N(Cc2cn(CCC3OCCCO3)nn2)CCS(=O)(=O)N1Cc1ccc(-c2ccc(Cl)c(Cl)c2)cc1 (stereo unspecified)	.
CN(Cc1ccco1)C(=O)c1cccc2c1C(=O)N(Cc1cccnc1)C2	.
Nn1c(SCC(=O)N2c3ccccc3Sc3ccc(Cl)cc32)nnc1-c1n[nH]c2c1CCC2	.
C=CCc1ccc(OCCCOc2ccc(C)cc2OC)c(OC)c1	.
O=C1C(=O)c2cccnc2-c2ncccc21	43	TbREL1 confirm=68
COc1ccc(-c2cc(C(=O)NN=C/C(C)=C/c3ccccc3)[nH]n2)cc1	.
O=C1N/C(=N/N=C/c2ccco2)SC1Cc1ccccc1 (stereo unspecified)	11.3	TbREL1 confirm=.
c1ccc(Cn2ccc3ccc(-c4ccc5ccn(Cc6cccc(-c7ccsc7)c6)c5c4)cc32)cc1	.
O=C(OCC#CCSc1nnc(-c2cccc3ccccc23)o1)c1cccc(C(F)(F)F)c1	.
CCOc1cc(/C=N/Nc2nncc(-c3ccccc3)n2)ccc1O	.
O=C(Nc1ccc(F)cc1)OCc1cn(Cc2ccc(Cl)cc2)nn1	.
O=C(C[n+]1cc2ccccc2c2ccccc21)c1ccccc1	13.1	TbREL1 confirm=.
CN1C(c2ccccc2)CC2CN(c3ccccc3)C(=O)C21 (stereo unspecified)	.
CC(=O)c1ccc(NS(=O)(=O)c2ccccc2)cc1	.
C=CCc1ccc(OCCOCCOc2ccccc2[N+](=O)[O-])c(OC)c1	.
